tim23-1 inh – growth inhibitors of tim23-1 mutant yeast, primary screen, luminescence, uHTS | S. cerevisiae tim23-1 growth, BacTiter-Glo luminescence, 24 h | inhibition, % at 20 µM | 1.3% of 330,000 active;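 active means growth inhibition of the mutant yeast at or above 50%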;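 further: temperature-sensitive mutant grown at 25 °C; plate controls were DMSO-treated mutant yeast for no effect and medium wells lacking yeast for full effect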
TIM10 inh – growth inhibitors of isogenic TIM10 control yeast, primary screen, counter-screen for tim10-1 yeast inhibitor project, luminescence, uHTS. S. cerevisiae TIM10 strain growth, BacTiter-Glo luminescence, 24 h. inhibition, % at 10 µM. 1.4% of 330,000 active;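 active means inhibition of 40% or more at the single tested concentration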;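 further: wild-type TIM10 isogenic control strain grown at permissive 25 °C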
tim10-1 inh – growth inhibitors of tim10-1 mutant yeast, primary screen, luminescence, uHTS | 2.2% of 330,000 active | inhibition, % at 20 µM | AID 463190, 2010 | S. cerevisiae tim10-1 ts strain growth, BacTiter-Glo, 24 h;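 active means inhibition of at least 40%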;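 further: mutant grown at 25 °C; 0% = DMSO wells with yeast and 100% = wells holding no yeast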
NALP1 inh – NALP1 inflammasome inhibitors in reconstituted yeast, colorimetric, S. cerevisiae, triplicate retest; S. cerevisiae NALP1/ASC/caspase-1 growth, X-gal OD620, 72 h; inhibition, % at 10 µM; 0.61% of 280,000 active; in the data active means inhibition mostly above about 24%, no sharp cut-off; inactive means mostly below about 32%
NALP3 yeast inh – NALP3 inflammasome inhibitors in reconstituted yeast, primary screen, luminescence, uHTS; Yeast reconstituted NLRP3/ASC/caspase-1, beta-gal luminescence, 24 h; 0.39% of 330,000 active; inhibition, % at 10 µM;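 active means inhibition of 50% or more; inactive means inhibition below 50%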;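 further: plate controls were induced DMSO wells for no effect and uninduced yeast grown without galactose for full effect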
PfHsp90 yeast 2 – growth inhibition of PfHsp90-expressing yeast, primary screen, antimalarial PfHsp90 inhibitor project, S. cerevisiae, BacTiter-Glo luminescence, single point, set 2 | BacTiter-Glo ATP, 48 h; yeast lacking PDR1 and PDR3 efflux regulators | inhibition, % at 9.4 µM | 0.32% of 310,000 active | AID 504621, 2011;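 active means every replicate shows inhibition above about 80%, whatever the replicate mean, limit read from the data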;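 further: 0% = DMSO neutral controls and 100% = 20 µM radicicol positive controls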
NALP3 confirm – NALP3 inhibitors retested in yeast, confirmation, luminescence, single concentration | shares compounds with NALP3 yeast inh | yeast expressing human NALP3 | inhibition, % at 10 µM | 81% of 1,300 active | AID 435006, 2010; in the data active means inhibition above about 48%
Casp1 ASC ctr – CASP1-PYCARD signaling inhibition in yeast, confirmatory test, counterassay for NLRP3 inhibitor program, one-dose | inhibition, % at 10 µM | yeast expressing Caspase-1-ASC, luminescence counter screen | shares compounds with NALP3 yeast inh | 66% of 1,000 active
NALP3 retest – NALP3 inhibitors in yeast, repeat test, confirmation, luminescence, single concentration, retest. shares compounds with NALP3 yeast inh. yeast expressing human NALP3, luminescence read-out. inhibition, % at 10 µM. 53% of 1,000 active. AID 488794, 2010
tim10-1 conf – growth inhibitors of tim10-1 mutant yeast, confirmation, single concentration, luminescence, S. cerevisiae; shares compounds with tim10-1 inh; S. cerevisiae tim10-1 ts strain growth, BacTiter-Glo, 24 h; inhibition, % at 20 µM; 56% of 7,400 active; AID 463213, 2010;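 active means inhibition of yeast growth at or above a set limit in either of two repeat tests at 20 µM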;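 further: tim10-1 mutant grown at permissive 25 °C to find synthetic lethal compounds; 0% = DMSO yeast wells and 100% = medium wells without yeast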
tim10 confirm – growth inhibitors of wild-type TIM10 yeast, confirmation, counter-screen for tim10-1 synthetic lethality project, single concentration, luminescence, S. cerevisiae. 63% of 4,600 active. shares compounds with TIM10 inh. AID 463215, 2010. S. cerevisiae tim10 strain growth, BacTiter-Glo luminescence, 24 h. inhibition, % at 10 µM;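 active means inhibition of yeast growth at or above a set limit in either of two replicates at 10 µM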;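 further: this counterscreen used the strain with wild-type TIM10; 0% = yeast with DMSO and 100% = medium wells lacking yeast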
tim23-1 conf – tim23-1 mutant yeast growth inhibitors, confirmation, luminescence, single concentration | inhibition, % at 20 µM | 83% of 4,400 active | shares compounds with tim23-1 inh | S. cerevisiae tim23-1 growth, BacTiter-Glo luminescence, 24 h;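 active means inhibition above about 39% in either of two replicate wells at 20 µM, limit read from the data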;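 further: temperature-sensitive tim23-1 mutant grown at 25 °C; 0% = DMSO wells with yeast and 100% = medium wells without yeast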
An asterisk follows results filed as active; / = no result given. Only some compounds are listed: those with a hit (about 4.2% of all), similar ones and a draw of the others. Unless noted, no stated cut-off is given here; in the data, active means inhibition above about 50%; inactive means the rest.

SMILES	tim23-1 inh	TIM10 inh	tim10-1 inh	NALP1 inh	NALP3 yeast inh	PfHsp90 yeast 2	NALP3 confirm	Casp1 ASC ctr	NALP3 retest	tim10 confirm	tim23-1 conf	others
Cn1cccc1-c1nc2ccccc2n1Cc1ccccc1	20	30	39	-8	-108	-3	-15	/	/	/	/
O=C(CCc1ccccc1)NNC(=S)NC(=O)c1ccccc1	-7	13	-40	-1	31	-22	/	/	/	/	/
Cc1cccc(NC(=O)CSCC(=O)N2CCN(C(=O)c3ccco3)CC2)c1	-1	10	7	/	7	-4	/	/	/	/	/
CN1CCN(S(=O)(=O)c2ccc(SCCOc3ccc(Cl)cc3)nc2)CC1	61*	65*	39	/	74*	3	74*	23	18	69*	39*
O=C(NC(=S)Nc1ccccc1Br)C1CCCC1	48	39	39	7	30	38	/	/	/	/	/
c1ccc(-c2cc3cc4c(cc3cn2)OCO4)cc1	62*	-17	-32	/	55*	3	58*	71*	67*	/	50*
O=C(Nc1cccc(Cl)c1)c1ccccc1	62*	58*	39	/	83*	-5	93*	91*	83*	57*	76*
FC(F)(F)Sc1ccc(NC(=S)NCc2ccccc2)cc1	52*	53*	58*	19	53*	-3	24	/	/	59*	53*	tim10-1 conf=70*
CC(C)(O)c1cc2ccc(C#Cc3ccsc3)cc2c(=O)o1	60*	17	12	/	65*	26	51*	67*	58*	/	24
Cc1ccc(S(=O)(=O)N2CCOCC2)cc1C(=O)NC(C)CCc1ccccc1 (stereo not given)	19	9	21	/	5	3	/	/	/	/	/
CCN(CC(=O)Nc1ccccc1C(F)(F)F)C(=O)C1CC(=O)N(Cc2ccccc2)C1 (stereo not given)	-4	-5	2	/	2	/	/	/	/	/	/
COc1ccc2c(=O)c(-c3nc(C)cs3)coc2c1	52*	64*	43*	/	77*	26	54*	68*	66*	-39	65*	tim10-1 conf=33*
Cc1cccc(NC(=O)c2cnc3ccccn3c2=O)c1	61*	30	6	/	51*	14	77*	/	/	/	55*
O=C(NCCO[N+](=O)[O-])c1cccnc1	2	0	-6	11	15	6	/	/	/	/	/
Cc1ccc(-c2csc(NC(=O)c3ccc(Br)cc3)c2C(=O)O)cc1	84*	82*	81*	61*	91*	24	96*	95*	88*	93*	89*	tim10-1 conf=82*
Cc1ccc2nc(NC(=O)Cn3nc(C)c([N+](=O)[O-])c3C)sc2c1	51*	48*	25	26	50	-2	-2	/	/	-9	65*
Nc1nc2ccccc2n1/N=C/c1ccc2c(c1)OCO2	13	17	1	2	8	/	/	/	/	/	/
O=C(/C=C/c1ccccc1Cl)Nc1ccccc1	65*	33	8	-9	65*	-2	75*	79*	74*	/	58*
CSCCC(NS(=O)(=O)/C=C/c1ccccc1)C(=O)O (stereo not given)	8	-38	9	4	-10	/	/	/	/	/	/
N#Cc1ccsc1NC(=O)CCN1C(=O)C2CCCCC2C1=O (stereo not given)	5	-7	11	/	4	/	/	/	/	/	/
COc1cccc2c1C(=O)c1c(O)c3c(c(O)c1C2=O)C[C@@](O)(C(=O)CO)C[C@@H]3O[C@H]1C[C@H](N)[C@H](O)[C@H](C)O1	52*	-6	11	19	65*	23	69*	75*	66*	/	44*
COc1ccc(CNC(=O)c2c(C)oc3c2C(=O)c2ccccc2C3=O)cc1	89*	57*	83*	40	69*	-20	71*	5	43	68*	86*	tim10-1 conf=74*
CC(=O)c1c(C)[nH]c(C(=O)C(C)Sc2nnc(NC3CC3)s2)c1C (stereo not given)	8	-1	0	/	10	-23	/	/	/	/	/
CC(Nc1cccnc1)=C(C#N)C#N	-11	7	8	4	5	-8	/	/	/	/	/
O=C(Nc1nc(-c2ccco2)c(-c2ccco2)s1)c1c(F)cccc1Cl	38	25	30	/	12	-18	/	/	/	/	/
SMILES	tim23-1 inh	TIM10 inh	tim10-1 inh	NALP1 inh	NALP3 yeast inh	PfHsp90 yeast 2	NALP3 confirm	Casp1 ASC ctr	NALP3 retest	tim10 confirm	tim23-1 conf	others
CC(C)(C)n1cnc2cc(NC(=O)c3cccs3)ccc21	53*	61*	25	11	57*	23	74*	60*	45	55*	71*
O=C(COC(=O)/C=C/c1ccccc1)NC1CCCCCC1	14	19	28	/	-1	/	/	/	/	/	/
CCC(C)(C)n1nnnc1C(c1cccs1)N1CCc2ccccc21 (stereo not given)	47	50*	33	18	-101	-36	-18	/	/	34*	/
O=C(NCCCc1ccccc1)c1c(O)nc2sccn2c1=O	70*	31	36	/	63*	15	77*	39	59*	/	54*
Cc1nnc(NC(=O)C2CCCN2C(=O)Nc2ccccc2)s1 (stereo not given)	8	-22	9	11	1	-15	/	/	/	/	/
Cc1nn(-c2ccccc2)c(Cl)c1C(=O)OCC(=O)N(C)c1c(N)n(Cc2ccccc2)c(=O)[nH]c1=O	-1	2	10	/	9	25	/	/	/	/	/
COc1cc(C(=O)NCCc2ccc(S(N)(=O)=O)cc2)ccc1OCc1c(C)noc1C	-4	-11	3	/	4	-13	/	/	/	/	/
COC(=O)c1ccccc1NC1=C/C(=N\S(=O)(=O)c2ccc(C(=O)O)cc2)c2ccccc2C1=O	71*	53*	54*	34	51*	-6	64*	84*	77*	65*	89*	tim10-1 conf=77*
